The values that follow come from PubChem BioAssay.

The test system of assay [1] is Human papillomavirus type 1a protein E7 (residues 44-93). Briefly: HPV1a E7 fragment binders on microarrays, primary screen, biochemical, small-molecule microarray, residues 44-93, 635 nm fluorescence (AID 1108).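 Also: E7 fragment applied at 1 µg/mL in TBST for 1 h at 4 C; score combines spot fluorescence with its signal to noise ratio.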 The note with it: small-molecule microarray binding, fluorescence 635 nm; higher = more signal.
The nature of assay [2]: modulators of HCV replicon luciferase signal, primary screen, HCV replication inhibitor project, Huh7 cells, luciferase reporter (AID 1109).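 Also: huh7 hepatoma cells harbouring a luciferase neomycin HCV replicon reporter; luciferase luminescence as measure of HCV replicon replication; test concentration not given here.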 Conditions: 48 h, higher = more signal. (In general: In antiviral work, replicon cells carry a viral genome segment that copies itself.)
The target of assay [3] is Left-right determination factor 2 (Homo sapiens) (UniProt O00292). Briefly: LEFTY2 binders on small-molecule microarrays, primary screen, biochemical, small-molecule microarray, 635 nm fluorescence scan (AID 1110). Conditions: LEFTY2 binding, higher = more signal.
In assay [4] the target is Calmodulin-1 (Homo sapiens) (UniProt P0DP23). Briefly: CALM1 binders on microarrays, EGTA buffer, profiling panel, biochemical, small-molecule microarray, Cy5-labelled CALM1 (AID 1111).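 Also: labelled calmodulin applied in Tris saline Tween buffer holding calcium plus EGTA and DTT.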 The note with it: Cy5-CALM1 binding fluorescence, higher = more signal.
Assay [5] shares this target. Briefly: calcium-bound CALM1 binders on microarrays, profiling panel, artefact control for SMM control-protein annotation, biochemical, small-molecule microarray, Cy5-labelled CALM1, plus calcium (AID 1112).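 Also: score merges spot fluorescence with signal to noise from triplicate slides.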 The note with it: Cy5-CALM1 binding fluorescence, higher = more signal.
Assay [6] in a line: small-molecule microarray binders of probe aWnt5a, primary screen, biochemical, biotinylated probe, 635/667 nm fluorescence (AID 1113).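 Also: score merges 667 nm fluorescence intensity with signal-to-noise per printed feature.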 Conditions: higher = more signal.
The nature of assay [7]: small-molecule microarray binders of probe aShh, primary screen, biochemical, biotinylated probe, 635/667 nm fluorescence (AID 1114).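 Also: probe is biotin-labelled aShh protein from a stem cell growth factor screen; measures binding of labelled protein to compounds printed on the slide; score merges feature fluorescence at 667 nm with signal-to-noise.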 Conditions: higher = more signal.
Assay [8] in a line: small-molecule microarray binders of probe aNog, primary screen, biochemical, biotinylated probe, 635/667 nm fluorescence (AID 1115).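 Also: probe is biotinylated aNog protein used at 0.15 µg/mL for 1 h at 4 C; z-score combines 667 nm fluorescence of each spot with its signal to noise.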 Conditions: higher = more signal.
Assay [9] has as its target Torsin-1A-interacting protein 1 (Homo sapiens) (UniProt Q5JTV8). As to the kind of experiment: LAP1 binders from COS7 cell lysate, primary screen, small-molecule microarray, 635/667 nm fluorescence (AID 1116). The note with it: COS7-hLAP1 lysate binding, 635 nm fluorescence, higher = more signal.
Assay [10] has as its target Alpha-bungarotoxin (Bungarus multicinctus) (UniProt P60615). As to the kind of experiment: alpha-bungarotoxin binders on microarray, profiling panel, artefact control for SMM control protein annotation, biochemical, small-molecule microarray, Alexa647 label, 635/667 nm fluorescence (AID 1117). Conditions: alpha-BTX-A647 binding fluorescence, higher = more signal.

Sequence of Torsin-1A-interacting protein 1 (Homo sapiens) (Q5JTV8 whole entry, looked up): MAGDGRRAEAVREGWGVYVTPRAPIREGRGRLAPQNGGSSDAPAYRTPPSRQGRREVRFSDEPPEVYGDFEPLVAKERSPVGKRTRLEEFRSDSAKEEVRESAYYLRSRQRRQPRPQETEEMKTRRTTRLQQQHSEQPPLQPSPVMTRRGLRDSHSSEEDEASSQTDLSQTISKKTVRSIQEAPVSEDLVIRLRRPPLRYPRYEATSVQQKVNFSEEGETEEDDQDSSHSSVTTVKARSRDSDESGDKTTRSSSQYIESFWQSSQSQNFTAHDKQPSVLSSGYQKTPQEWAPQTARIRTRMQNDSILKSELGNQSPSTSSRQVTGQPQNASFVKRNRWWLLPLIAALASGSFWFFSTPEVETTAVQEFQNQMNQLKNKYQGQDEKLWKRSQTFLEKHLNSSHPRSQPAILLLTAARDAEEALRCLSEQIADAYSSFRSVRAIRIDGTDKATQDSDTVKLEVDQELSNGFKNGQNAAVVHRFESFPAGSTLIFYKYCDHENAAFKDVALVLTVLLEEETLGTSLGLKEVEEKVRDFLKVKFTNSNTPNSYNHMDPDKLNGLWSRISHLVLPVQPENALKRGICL
Sequence of Alpha-bungarotoxin (Bungarus multicinctus) (P60615 whole entry, looked up): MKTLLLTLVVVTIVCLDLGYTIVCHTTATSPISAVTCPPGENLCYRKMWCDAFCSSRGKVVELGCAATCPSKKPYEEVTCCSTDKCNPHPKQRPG
Sequence of Left-right determination factor 2 (Homo sapiens) (O00292 whole entry, looked up): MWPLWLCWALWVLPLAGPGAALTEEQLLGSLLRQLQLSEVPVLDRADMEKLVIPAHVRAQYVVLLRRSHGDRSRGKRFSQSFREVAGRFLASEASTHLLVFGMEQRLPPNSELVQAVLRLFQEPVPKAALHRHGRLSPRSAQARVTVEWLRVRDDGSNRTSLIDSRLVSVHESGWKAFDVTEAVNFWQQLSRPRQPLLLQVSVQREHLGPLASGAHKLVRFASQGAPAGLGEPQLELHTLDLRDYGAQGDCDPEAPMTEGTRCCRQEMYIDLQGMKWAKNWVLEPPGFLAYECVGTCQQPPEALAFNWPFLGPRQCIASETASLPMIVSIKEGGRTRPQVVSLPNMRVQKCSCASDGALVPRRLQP

For `CCOC(=O)[C@H]1C/C=C/C[C@H](C(=O)OCC)C(=O)O[C@H]2[C@@H](OC)O[C@H](CO)[C@@H](OC(=O)CCc3ccccc3)[C@@H]2OC1=O`, the composite z-score was -0.431 in assay [1]; -1.59 in assay [3]; -0.381 in assay [4]; 0.367 in [5]; -0.184 in assay [6]; -0.0937 in assay [7]. In addition, the composite z-score was 1.47 in assay [8], 0.162 in assay [9] and -0.187 in [10]. The compound further gave a z-score in [2] of -1.85.

Regarding `[N-]=[N+]=Nc1ccccc1C[C@@]1(C(=O)O)N=C(c2ccc(OCCCO)cc2)O[C@@H]1c1ccccc1`, the composite z-score was 1.3 in assay [1]; -0.862 in [3]; 1.73 in assay [4]; 0.294 in [5]; -0.0566 in [6]; 0.191 in assay [7]. Moreover, the composite z-score in assay [8] turned out to be 0.905; in assay [9], 0.24; in assay [10], 1.08. Besides, in assay [2], the z-score was 1.34.

With `NC(N)=NCc1cn(CCc2c[nH]c3ccccc23)nn1`, the composite z-score in assay [1] is 0.712; in assay [3], 1.23; in assay [4] it was -0.732; in [5] it was -1; in [6], -0.114; in assay [7] it was 0.0141. The values for the composite z-score in assay [8], in assay [9] and in [10] were -0.158, 0.615 and 0.755, respectively. For the same compound, the z-score in assay [2] was -1.66.

As for `CC(C)(C)OC(=O)CC[C@]1(C(=O)N2CCOCC2)N=C(c2ccc(OCCCO)cc2)O[C@H]1c1ccccc1`, the composite z-score in [1] was 0.79; in assay [3] it was -0.356; in assay [4], 0.0137; in assay [5], -0.031; in assay [6], -0.0459; in assay [7], -0.27. Besides, the composite z-score in [8] was -0.375; in assay [9], 1.07; in assay [10] it was 0.109. Also, in assay [2], the z-score was -0.304.

On to `CN1C(=O)[C@@]2(CCS(=O)(=O)c3ccccc3)N=C(c3ccc(OCCCO)cc3)O[C@H]2c2ccccc21`, for which the composite z-score in [1] is 1.48; in assay [3], -0.0486; in assay [4], 2.46; in [5], -0.865; in assay [6], -0.176; in assay [7], -0.367. Also, the figures for the composite z-score in assay [8], in [9] and in assay [10] were -0.321, 1.72 and 1.32, respectively. Further, the z-score in [2] is -1.55.

Regarding `COc1ccc(C(O)C2C=CC3C(=O)N(c4ccccc4)C(=O)C3N2Nc2ccc(C#N)cc2)c2ccccc12` (stereo not given), the composite z-score was 0.596 in assay [1]; -0.199 in assay [3]; 2.63 in assay [4]; 1.07 in assay [5]; 0.0388 in assay [6]; -0.0709 in assay [7]. Moreover, the values for the composite z-score in assay [8], in assay [9] and in assay [10] were 1.45, 1.83 and 1.68, respectively. This compound had a z-score in [2] of -0.46.

Take `C=C(C(=O)CC[C@H](OC(C)=O)c1cccc(OCCO)c1)C(C)C`: the composite z-score in assay [1] is -0.521; in [3], -0.728; in assay [4] it was -0.765; in [5] it was -0.608; in assay [6], -0.206; in [7], -0.117. The composite z-score in assay [8] was -0.107; in assay [9], -0.397; in [10], 1.98. The z-score in assay [2] was -1.01.

On to `COCCOC(=O)N1C(=O)[C@@]2(c3cc(C#Cc4ccc(OC)cc4)ccc31)[C@H](C(=O)N1CCN(c3ncccn3)CC1)[C@H]1C(=O)O[C@H](c3ccccc3)[C@H](c3ccccc3)N1[C@@H]2c1ccccc1OCCO`, for which the composite z-score is 1.23 in [1]; 0.0641 in assay [3]; 0.551 in assay [4]; 0.858 in assay [5]; -0.131 in [6]; -0.0011 in assay [7]. The composite z-score was found to be 0.187 in assay [8], 0.931 in assay [9] and 1 in [10]. The same compound returned a z-score in assay [2] of -0.509.

In the case of `CCOC(=O)C1=CC[C@@H](c2ccc([N+](=O)[O-])cc2)N(S(=O)(=O)c2ccc(C)cc2)[C@H]1c1ccccc1`, the composite z-score in [1] is 1.4; in assay [3], 0.995; in assay [4] it was 0.455; in [5] it was 0.423; in assay [6] it was 0.0324; in assay [7], -0.0769. Besides, the composite z-score came out at 0.506 in assay [8], 0.378 in assay [9] and 0.962 in assay [10]. The z-score in assay [2] was -1.55.

For the compound `C=CCC(OC(C)=O)[C@@H]1[C@@H](N(Cc2ccc(-c3ccccc3)cc2)C(=O)c2cccc3ccccc23)c2cc(OCCCO)ccc2N1C(=O)Cc1ccc2ccccc2c1` (stereo not given in full), the composite z-score is -0.106 in [1]; -0.304 in assay [3]; -0.29 in [4]; 0.842 in assay [5]; -0.108 in assay [6]; -0.243 in [7]. For the same compound, the composite z-score was -0.225 in assay [8], 0.0247 in assay [9] and 0.528 in assay [10]. Also, the z-score in assay [2] is -0.374.

Regarding `CC(C)C(=C=CC[C@@H](O)c1ccccc1OCCO)C[C@@H](O)COCc1ccccc1`, the composite z-score is 0.247 in [1]; 0.639 in assay [3]; 0.277 in [4]; 0.652 in assay [5]; -0.128 in assay [6]; -0.0769 in assay [7]. Further, the composite z-score was 0.583 in assay [8], 0.573 in assay [9] and -0.345 in [10]. In [2], this compound returned a z-score of -1.21.

Take `O=C1c2ccccc2[C@](Cc2ccccc2I)(C(=O)NCCN2CCOCC2)[C@H](c2ccc(CO)cc2)N1Cc1ccccc1`: the composite z-score in [1] stood at 1.41; in [3] it was 0.522; in assay [4], 1.25; in [5], 0.295; in assay [6], 0.359; in assay [7] it was 0.385. Further, the composite z-score stood at 0.482 in [8], 0.496 in assay [9] and 1.64 in assay [10]. Moreover, in assay [2], the z-score was -1.79.

Consider `CC(C)(C)OC(=O)CC[C@@]1(C(=O)O)N=C(c2ccc(OCCCO)cc2)O[C@@H]1c1ccccc1CN=[N+]=[N-]`, for which the composite z-score in assay [1] was 1.31; in assay [3] it was -0.677; in assay [4], 1.33; in [5] it was 1.09; in assay [6], 0.145; in assay [7], 0.218. Moreover, the composite z-score in [8] is -0.1; in [9], 1.24; in [10], 2.78. In assay [2], this compound gave a z-score of -2.21.

As to `CO[C@H]1O[C@H](CO)[C@@H](OC(=O)Nc2ccc(Oc3ccccc3)cc2)[C@H](OC(=O)Nc2ccccc2-c2ccccc2)[C@@H]1OC(=O)Nc1ccccc1-c1ccccc1`, the composite z-score is 1.02 in [1]; 0.242 in assay [3]; 2.17 in assay [4]; 0.409 in [5]; -0.0667 in assay [6]; 0.256 in assay [7]. In addition, the composite z-score came out at 1.74 in [8], 1.27 in assay [9] and 1.52 in assay [10]. In [2], this compound came in with a z-score of -3.19.

For the compound `COc1cc(CO)cc(I)c1O[C@H]1C=C(C(=O)NCCO)C[C@@H](N(CC2CCCCC2)C(=O)c2ccc(C(F)(F)F)cc2)[C@@H]1O`, the composite z-score in assay [1] is 1.15; in assay [3] it was 0.402; in [4], 0.0208; in [5], -0.21; in [6], -0.087; in assay [7], -0.2. Besides, the composite z-score in [8] is -0.144; in assay [9], 0.465; in assay [10], -0.8. In assay [2], this compound showed a z-score of -1.54.
